Source: PubChem BioAssay (National Center for Advancing Translational Sciences (NCATS))
This is a sample that favours compounds with a hit; in the whole collection about 7.3% have one here.
SMN2 splice enh: increases expression of the SMN2 splice variant | HEK293 SMN2-luciferase splicing reporter, luminescence, 30-36 h | Potency, µM (doses to about 46.1 µM), for inactives: top-dose activity change, positive = activation, most hits filed as activators | hit rate 2.8% among 210,000 | AID 1458; note: % of control where 0% means no effect; nearly all actives have a fitted effect of over 55% in size
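qHTS luciferase splicing reporter: luminescence rises when SMN2 exon 7 is included in transfected HEK293 cells. Compound exposure lasted 30-36 h at 37C, with 4.5 mM final sodium butyrate as control, followed by a ONE-Glo read.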
ELG1 genotox: genotoxicity induction in ELG1-luciferase HEK293T cells. HEK293T ELG1-luciferase reporter, luminescence, 16 h. Potency, µM (titrated, usually from 46 µM), for the others: at the highest dose activity change, positive = activation, usual class: activators. hit rate 1.3% among 330,000. AID 504466; note: % of control where 0% means no effect; nearly all actives have a fitted effect of over 60% in size
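Genotoxicity was scored as increased ELG1-luciferase reporter signal, measured by ONE-Glo luminescence (30 min, room temperature). Compound or vehicle exposure of the HEK293T reporter cells lasted 16 hr at 37°C.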
FLuc modulator: inhibits or activates purified firefly luciferase, miR-21 counter-screen; P08659; purified FLuc, Km substrates, luminescence inhibition; Potency, µM (titrated, usually from 57.5 µM), inactives show at the highest dose activity change, negative = inhibition, actives largely listed as inhibitors; hit rate 6.9% among 360,000; AID 588342;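 note: plate controls were vehicle for no effect and reference inhibitor for full effect; nearly all actives have a fitted effect of over 55% in size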
Target sequence (P08659 whole entry, looked up): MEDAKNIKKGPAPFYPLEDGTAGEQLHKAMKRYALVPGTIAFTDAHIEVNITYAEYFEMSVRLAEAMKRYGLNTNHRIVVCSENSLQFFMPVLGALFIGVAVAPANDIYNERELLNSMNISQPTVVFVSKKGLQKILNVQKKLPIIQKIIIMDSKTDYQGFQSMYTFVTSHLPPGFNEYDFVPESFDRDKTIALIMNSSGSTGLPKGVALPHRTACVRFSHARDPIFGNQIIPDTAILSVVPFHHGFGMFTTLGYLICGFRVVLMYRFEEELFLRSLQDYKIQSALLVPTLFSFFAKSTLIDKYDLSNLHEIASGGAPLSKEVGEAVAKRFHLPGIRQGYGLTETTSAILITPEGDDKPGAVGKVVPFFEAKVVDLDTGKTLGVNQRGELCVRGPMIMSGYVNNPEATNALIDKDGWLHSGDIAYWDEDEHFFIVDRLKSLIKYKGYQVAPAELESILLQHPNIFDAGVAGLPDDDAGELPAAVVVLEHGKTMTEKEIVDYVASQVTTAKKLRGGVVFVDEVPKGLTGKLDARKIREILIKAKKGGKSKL
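Purified P. pyralis luciferase, 10 nM final, with Km-level 10 uM D-luciferin and 10 uM ATP in 50 mM Tris acetate pH 7.5, 10 mM Mg acetate, 0.01% Tween-20, 0.05% BSA; 6-point qHTS titration about 60 µM downward; luminescence read.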
NPC1 promoter act: NPC1 promoter activation | Huh7 NPC1 promoter luciferase reporter, 24 h | Potency, µM (top dose mostly 9.22 µM), inactives show at the highest dose activation, hits mostly activators | hit rate 2.4% among 320,000; note: % of control where 0% means no effect; nearly all actives have a fitted effect of over 60% in size
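Huh7 reporter cells (NPC1 promoter driving luciferase) are dosed with compound for 24 h at 37 °C, 5% CO2; luciferase detection reagent is then added and luminescence measured after 10 min at ambient temperature.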
Rab9 prom act: activators of Rab9 promoter | AID 485297 | Potency, µM (series often up to 9.22 µM), inactives show top-dose activation, negative = inhibition, most hits filed as activators | Huh7 Rab9 promoter-luciferase reporter, luminescence, 24 h | hit rate 2.8% among 320,000; note: % of control where 0% means no effect; nearly all actives have a fitted effect of over 60% in size
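Huh7 reporter line, Rab9 promoter upstream of luciferase. Compound exposure 24 h at 37 °C in reduced-serum medium with 10% FBS. Read-out: luminescence.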
KinaseGlo FLuc: blocks Kinase-Glo luciferase, a counter-screen artifact | AID 1379 | Q27757 | hit rate 0.28% among 200,000 | Kinase-Glo luciferase, ATP luminescence, 8 min | Potency, µM (top dose mostly 38.3 µM), inactives show at the top dose activity change, negative = inhibition, hits mostly inhibitors; note: % is set by controls: 0 for no effect and ±100 for the full control effect; nearly all actives have a fitted effect of over 60% in size
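Luminescence was the read-out, taken after 8-minute incubation at ambient temperature. Luciferase turned over luciferin with 10 uM ATP in imidazole pH 7.2 buffer containing KCl, MgCl2, Tween 20 and BSA.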
* = called active by the depositor. Calls come from the whole dose curve; as a rule, active = well fitted curve in the direction sought with a large enough effect; inconclusive = small, poorly fitted or top-dose-only effect, or another doubt; inactive = no such curve, though single readings can be large; an effect the other way counts as inactive or inconclusive. Potency is the fitted concentration of half-maximal effect.

`C/C(=N\Nc1nc(-c2ccccc2)cs1)c1cccs1` gave SMN2 splice enh 2.8µM*, ELG1 genotox inconclusive, FLuc modulator 0.85µM*, NPC1 promoter act 3.5µM*, Rab9 prom act 2µM* and KinaseGlo FLuc -16%.
Screening Cc1cccc(-c2nc(N)nc(N)n2)c1 returned ELG1 genotox inconclusive, FLuc modulator inconclusive, NPC1 promoter act 21% and Rab9 prom act inconclusive.
`Cc1ccc(Cl)c(N/C=C/C(=O)c2ccccc2)c1` gave ELG1 genotox 9.2µM*, FLuc modulator 1.1µM*, NPC1 promoter act inconclusive and Rab9 prom act inconclusive.
COc1cccc(NC(=O)c2cc3ccccc3cc2OC)c1 was read as ELG1 genotox inconclusive, FLuc modulator 9.5µM*, NPC1 promoter act 2% and Rab9 prom act 13%.
For Cc1ccc(C)c(N2CCN(C(=O)c3cc4c(=O)n(Cc5cccs5)ccc4nc3C)CC2)c1 the results were FLuc modulator -2%.
For Cc1ccc(-n2nnnc2SCn2nnc3ccccc3c2=O)cc1 the results were SMN2 splice enh 5%, ELG1 genotox 16µM*, FLuc modulator 13µM*, NPC1 promoter act inconclusive, Rab9 prom act 3.5µM* and KinaseGlo FLuc -8%.
CC(=O)Nc1ccc(NC(=O)COc2ccc(Cl)cc2Cl)cc1 was read as ELG1 genotox 1%, FLuc modulator 7%, NPC1 promoter act 26% and Rab9 prom act 0%.
CCOc1ccc(-c2cc(-c3nc(-c4ccc(OC)c(OC)c4)no3)[nH]n2)cc1 was read as FLuc modulator 19µM*.
For COc1nn(-c2ccccc2)c(=O)c(Cl)c1Cl the results were ELG1 genotox -11%, FLuc modulator 0%, NPC1 promoter act -47% and Rab9 prom act -50%.
Screening O=C(O)c1ccc(N/N=C/c2c[nH]c3ccccc23)cc1 returned ELG1 genotox inconclusive, FLuc modulator 0.43µM*, NPC1 promoter act -9% and Rab9 prom act -5%.
`O=C(Cn1nnc(-c2ccccc2F)n1)N1CCCCC1` gave ELG1 genotox inconclusive, FLuc modulator inconclusive, NPC1 promoter act 3.2µM* and Rab9 prom act 2.5µM*.
Screening CCC1(CC)Nc2ccccc2C(=O)N1c1ccc(NC(C)=O)cc1 returned SMN2 splice enh 4%, ELG1 genotox inconclusive, FLuc modulator -12%, NPC1 promoter act 19%, Rab9 prom act inconclusive and KinaseGlo FLuc 14%.
CCOc1ccc(Nc2c3ccccc3nc3ccccc23)cc1 was read as ELG1 genotox -7%, FLuc modulator -8%, NPC1 promoter act -23% and Rab9 prom act -25%.
CN1CCN(C(=S)Nc2ccc(Cl)cc2)CC1 was read as SMN2 splice enh 9%, ELG1 genotox 0%, FLuc modulator inconclusive, NPC1 promoter act -7%, Rab9 prom act 0% and KinaseGlo FLuc 2%.
`CC(=O)Nc1sc(N/N=C\c2ccccc2)nc1-c1cccs1` gave SMN2 splice enh -49%, ELG1 genotox inconclusive, FLuc modulator 19µM*, NPC1 promoter act 3%, Rab9 prom act 6% and KinaseGlo FLuc -7%.
Screening CCOC(=O)Cc1csc(NC(=O)c2cccs2)n1 returned SMN2 splice enh -4%, ELG1 genotox inconclusive, FLuc modulator 19µM*, NPC1 promoter act 17%, Rab9 prom act 20% and KinaseGlo FLuc -6%.
`Cc1ccc2c(c1)nc(SCC(O)c1ccc(Br)cc1)n2C` (centres undefined) gave SMN2 splice enh 4% and FLuc modulator -15%.
